# Laboratory results taken from PubChem BioAssay AID651871 (Sanford-Burnham Center for Chemical Genomics, 2012).
# Values joined by “and” are separate entries in the source; they are usually repeats but may differ in a detail not shown here. Identical values can stand only once.
# Test system: H9c2
# Assay: protection of cardiomyocytes from stress damage, SAR follow-up, cell-based, panel, H9c2 and HL-1, ATP luminescence, set 2 (AID 651871);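 further: cells exposed to stressor for 2 h before ATP readout; reference of the scale not given here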
# Settings: H9c2/HL-1 cardiomyocytes, H2O2 oxidative stress, with H2O2, run 2, at 79 µM (top of the series)
row,Compound,activity (protection/inhibition)
1,COc1ccc2c(c1OC)C(=O)N1c3ccccc3C(=O)N(Cc3cccc(Cl)c3Cl)C21 (centres undefined),101% and 61%
2,COc1ccc2nc(-c3cc(OC)c(OC)c(OC)c3)cc(C(=O)NCC(=O)Nc3ccc(C(C)=O)cc3)c2c1,122% and 100%
3,CCOC(=O)c1cccc(NC(=O)CNC(=O)c2cc(-c3cc(OC)c(OC)c(OC)c3)nc3ccccc23)c1,114%
4,COc1cc(-c2cc(C(=O)Nc3cccc(C(=O)NCc4ccccc4)c3)c3ccccc3n2)cc(OC)c1OC,119%
